# An excerpt weighted towards active compounds, which were near 1.3% of everything screened.
# GLD-1 RNA inh: GLD-1-TGE RNA interaction inhibition (C. elegans) | 0.44% of 320,000 active | purified GLD-1 + fluorescein TGE RNA, fluorescence polarization | inhibition, % at 5.96 µM;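 active means percent inhibition above a per-plate cutoff, the plate mean of test compounds plus 3 SD, cut at about 30% in these data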;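 further: 0% = DMSO wells with GLD-1 and probe and 100% = wells lacking GLD-1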
# Bcl-xL primary: Bcl-xL (human) inhibition. inhibition, % at 10.9 µM. GST-Bcl-xL / FITC-Bim BH3 peptide fluorescence polarization. Q07817. 0.7% of 320,000 active. AID 2129;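 active means inhibition above the mean of all tested compounds plus 3 SD, cutoff set per campaign, cut at about 30% in these data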;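 further: 0% = DMSO wells and 100% = unlabeled Bim-BH3 peptide competitor; inhibitors lower millipolarization by displacing the labeled peptide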
# Target sequence (Q07817 whole entry, looked up): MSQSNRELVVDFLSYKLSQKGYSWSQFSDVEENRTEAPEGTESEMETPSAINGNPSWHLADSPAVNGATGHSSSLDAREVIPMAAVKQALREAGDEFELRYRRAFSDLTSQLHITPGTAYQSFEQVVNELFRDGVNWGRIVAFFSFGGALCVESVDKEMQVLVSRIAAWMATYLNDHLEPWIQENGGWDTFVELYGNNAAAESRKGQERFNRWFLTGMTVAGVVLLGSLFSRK
# eLon inh: inhibits E. coli Lon protease | P0A9M0 | purified E. coli Lon protease, fluorescence polarization | inhibition, % at 7.94 µM | 0.42% of 360,000 active | AID 602123; in the data active means inhibition above about 13%, passing the limit was not always enough;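 further: 0% = enzyme with probe and DMSO and 100% = no enzyme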
# MCL1-BIM inh: MCL1-BIM-BH3 interaction inhibition (human). GST-MCL1 / FITC-Bim-BH3 fluorescence polarization. 0.68% of 320,000 active. Q07820. inhibition, % at 10.9 µM;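 active means inhibition above the mean inhibition of all tested compounds plus 3 SD, set per campaign, cut at about 40% in these data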;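 further: 0% = DMSO wells and 100% = unlabeled Bim-BH3 peptide control; higher means more loss of mP so more displacement of Bim peptide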
# Target sequence (Q07820 whole entry, looked up): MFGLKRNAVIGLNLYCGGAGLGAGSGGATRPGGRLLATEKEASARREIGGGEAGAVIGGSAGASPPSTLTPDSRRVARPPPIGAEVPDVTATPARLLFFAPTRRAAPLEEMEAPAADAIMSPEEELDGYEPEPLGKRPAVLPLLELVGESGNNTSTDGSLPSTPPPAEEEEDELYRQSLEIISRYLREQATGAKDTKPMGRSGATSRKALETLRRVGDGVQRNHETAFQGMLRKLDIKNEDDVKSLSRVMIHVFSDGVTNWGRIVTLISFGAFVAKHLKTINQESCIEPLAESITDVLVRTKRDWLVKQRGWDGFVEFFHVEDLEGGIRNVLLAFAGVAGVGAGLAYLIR
# Keap1 Nrf2 FP: Keap1-Nrf2 (human) interaction inhibition | Q14145 | Keap1 Kelch-Nrf2 peptide fluorescence polarization, 1536-well | inhibition, % at 9.4 µM | 0.15% of 340,000 active | AID 504523; in the data active means inhibition above about 12%;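 further: human Keap1 Kelch domain with fluorescein labeled Nrf2 9mer peptide probe; 0% = neutral control wells and 100% = peptide positive control; higher means more block of Keap1 binding to Nrf2 peptide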
# LANA DNA inh: KSHV C-LANA DNA binding inhibition; AID 504423; 0.078% of 340,000 active; inhibition, % at 9 µM; MBP-C-LANA/FAM-LBS DNA binding, fluorescence polarization;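 active means highest replicate inhibition at or above 60% at 9 µM, even if other replicates fall short; inactive means all replicates below 60% inhibition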;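 further: 0% = neutral control wells and 100% = 4 µM acridine orange control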
# Numbers without * were called inactive; x = not tested or not shown; + = active, no number.
SMILES,GLD-1 RNA inh,Bcl-xL primary,eLon inh,MCL1-BIM inh,Keap1 Nrf2 FP,LANA DNA inh
O=C(O)CCCN1C(=O)/C(=C\c2ccco2)SC1=S,x,x,-4,x,3,43
COC/C=C/C1=CC2=CC(=O)C(C)(OC(=O)c3ccco3)C(=O)C2=CO1 (stereo unspecified),31*,27,x,60*,x,x
COCCn1nnnc1CN(Cc1cc2cc(OC)c(OC)cc2[nH]c1=O)C1CCCC1,23,34*,-7,41*,-6,3
CC(C)C1C(=O)N(Cc2cn(CCC3OCCO3)nn2)CCS(=O)(=O)N1Cc1ccc(-c2ccc(Cl)cc2)cc1 (stereo unspecified),x,x,-1,x,x,x
OCCCc1nc2n(n1)C(c1cccs1)C=C(c1ccccc1)N2 (stereo unspecified),154*,177*,x,+,x,x
COc1ccc(-c2cc(CNc3nc4cc(-c5ccccc5C)sc4c(=O)n3C)on2)cc1,x,x,-11,x,x,x
O=C(CNCc1ccccc1)Nc1ccc(Cl)cc1,0,-2,-7,-1,0,-3
CC1=C(C(=O)N(C(C)C)C(C)C)CC(CC(=O)NCCCCc2ccccc2)C(=O)N1Cc1ccc(F)cc1 (stereo unspecified),x,x,-2,x,x,x
O=C(CSCc1cnn(-c2ccccc2)c1-n1cccc1)NCc1cccnc1,-2,3,2,0,2,80*
Cc1c(NC(=O)Nc2cccc(F)c2)c(=O)n(-c2ccccc2)n1C,121*,8,-16,3,-3,-1
Cc1ccc2occ(CN3CCN(c4ccccc4)CC3)c(=O)c2c1,0,36*,-6,0,1,0
Fc1ccc(Br)cc1C1C=C(c2ccc(Br)s2)Nc2ncnn21 (stereo unspecified),19,38*,-23,-2,-3,1
COc1ccc(NC(=O)c2nc3nccc(C)n3n2)cn1,13,34*,-6,36,0,5
COc1ccccc1CCn1cnc(Cc2ccccc2)c1C(C)C,x,x,-7,x,x,x
COC(=O)c1scc2c(=O)cc(C(F)(F)F)[nH]c12,29,35*,22,40,-1,5
CSc1nc(O)c(N=Nc2ccc(F)cc2F)c(=O)[nH]1,-12,37*,-14,42*,-6,-1
O=C(NCc1cc(C(F)(F)F)ccc1Cl)c1cccc2c1C(=O)c1ccc(N3CCCCC3)cc1S2(=O)=O,76*,x,-26,x,-17,-2
COc1ccc(/C=N/NC(=O)COc2ccc3ccccc3c2)c(C(=O)O)c1OC,7,0,3,-2,-5,0
COc1cccc(C(=O)NC(=S)Nc2cccnc2)c1,2,8,5,6,-1,-3
Cc1ccc(-c2nc(C(F)(F)F)cc(=O)[nH]2)cc1,2,4,-12,1,-4,1
Cc1cc(NC(=O)CSc2nc3c(c(=O)n2CCc2ccccc2)SC(C)C3)no1 (stereo unspecified),-5,31*,0,0,-5,1
O=C(N/N=C/c1cc(Br)cc(Br)c1O)c1ccncc1,31*,33*,x,45*,x,x
CC(=O)N1c2ccccc2Oc2cc3ccccc3cc21,4,8,-4,0,-3,-1
N#CC1=C(N)Oc2cc(N)ccc2C1c1ccsc1 (stereo unspecified),2,4,-1,7,-3,-1
O=C(COC(=O)c1cnccn1)Nc1ncc(Cl)cc1Cl,22,34*,-18,33,1,5
SMILES,GLD-1 RNA inh,Bcl-xL primary,eLon inh,MCL1-BIM inh,Keap1 Nrf2 FP,LANA DNA inh
COc1cccc(NC(=O)c2cc(=O)c3ccccc3o2)c1,-5,-1,-1,-6,3,-1
N#Cc1c(N)nc2c3c(sc(=N)c2c1N)NC(=O)CC3c1ccccc1 (stereo unspecified),0,47*,-18,42*,2,2
CCCCCCC1CC(=O)NC(=O)N1 (stereo unspecified),4,2,-8,2,-3,-2
O=C(c1cc(-c2ccc(Cl)cc2)on1)N1CCCCCC1,34*,2,-5,-3,-5,-1
COC(=O)c1cc(S(=O)(=O)Nc2cccc(-c3ccno3)c2)c[nH]1,x,x,-12,x,x,x
CCC1c2ccc(C)n2CCN1C(=O)Nc1ccccc1OC (stereo unspecified),50*,50*,16,50*,7,9
CC(=O)c1cc2ccc(O)cc2oc1=O,25,48*,1,37,1,1
COc1ccc(NC(=O)N(C)C[C@H]2OCc3cnnn3CCCC(=O)N([C@@H](C)CO)C[C@H]2C)cc1,x,x,-10,x,x,x
Cc1cccc(C)c1NC(=O)COC(=O)/C=C/c1ccc(S(=O)(=O)N2CCOCC2)cc1,-2,x,-3,x,-3,1
CC(=O)c1cc2c(O)c(O)ccc2o1,10,34*,10,24,-3,2
CC(=O)Nc1ccc(NC(=O)CCn2c(=S)oc3ccccc32)cc1,1,-5,3,2,-5,-1
CSCC(C)N1CCC(N2CCC(C(=O)NCc3ccccn3)CC2)CC1 (stereo unspecified),18,33*,-12,40*,0,4
C=CC[C@@H](CC(=O)NCCO)C(=O)N[C@@H](C)COC(=O)[C@@H](CC=C)Cc1ccc(F)cc1,-3,x,5,x,1,2
CC(NC(=O)Nc1cccc(Cl)c1)C(c1cccs1)N1CCCC1 (stereo unspecified),5,6,-5,0,0,1
O=c1c2ccccc2c(C=Nc2ccccc2O)c(O)n1-c1nccs1,-17,37*,-38,30,-8,1
C/C(=C\c1ccccc1F)C1Nc2cccc3cccc(c23)N1,21,31*,-8,39,1,4
O=C(NCc1ccc(OC(F)(F)F)cc1)c1cccc2c1C(=O)c1ccc(N3CCC(Cc4ccccc4)CC3)cc1S2(=O)=O,122*,x,-15,x,-9,18
O=C(Nc1ccc(F)cc1Cl)c1ccc2c(=O)n3c(nc2c1)CCC3,-5,-5,-3,-11,-1,0
CCOc1ccc2[nH]c(C)c(CN3CCOCC3)c(=O)c2c1,6,8,4,4,-6,1
CCCn1c(N)c(NCCN2CCOCC2)c(=O)[nH]c1=O,28,33*,9,25,0,1
CCCNS(=O)(=O)c1ccc(OCC(=O)Nc2ccc3c(c2)OCCO3)cc1,2,-2,5,-5,-8,-1
Cc1nnc(NC(=O)CSc2nnc(Cc3cccn3C)n2-c2cccc(C)c2C)s1,-4,104*,x,-2,x,x
O=C(COC(=O)c1nc(Cl)ccc1Cl)NCc1ccccc1,1,3,-8,2,-1,0

# From PubChem
